The whole screen tested about 5,500 compounds, of which about 2,000 (36%) were called active. Roughly 18% stayed inconclusive and do not appear here. Cut-off read from the data, not from the text of the source: active = normalized growth mostly below about 0.91 (no sharp cut-off); inconclusive = no clear call, values can overlap the other calls; inactive = mostly above about 0.92. The list shows a part of the results.
Test: chemical genetic growth profiling, strain panel (AID 1159580);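 note: tested at 20 µM; growth read once vehicle control cultures reached saturation at 30 °C; 1 = growth at the plate median or of vehicle wells; lower values mean less growth of the strain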
Conditions: S. cerevisiae deletion strains, growth OD

Measured: normalized growth

C[C@H]1[C@H](C)CC[C@]2(C(=O)O)CC[C@]3(C)C(=CCC4[C@@]5(C)C[C@@H](O)[C@H](O)[C@@](C)(CO)C5CC[C@]43C)[C@H]12 (stereo not given in full)
active: locus YLR113W, strain HOG1, hits give low values 0.721
inactive: locus YAL021C, strain ccr4, hits give low values 0.993 | locus YAL026C, strain drs2, hits give low values 1.04 | locus YAL030W, strain snc1, hits give low values 1.02 | locus YBL061C, strain skt5, hits give low values 1.01 | locus YBR009C, strain hhf1, hits give low values 1.01 | locus YBR023C, strain chs3, hits give low values 0.995 | locus YBR171W, strain sec66, hits give low values 1.04 | locus YBR231C, strain swc5, hits give low values 1.03 | locus YBR279W, strain paf1, hits give low values 1.01 | locus YCL011C, strain gbp2, hits give low values 1.02 | locus YCL016C, strain dcc1, hits give low values 1.01 | locus YCL061C, strain MRC1, hits give low values 1.02 | locus YCL069W, strain vba3, hits give low values 1.03 | locus YCR088W, strain abp1, hits give low values 1.03 | locus YDL005C, strain med2, hits give low values 1.03 | locus YDL040C, strain nat1, hits give low values 1.02 | locus YDR001C, strain nth1, hits give low values 1.03 | locus YDR069C, strain doa4, hits give low values 1.02 | locus YDR137W, strain rgp1, hits give low values 0.982 | locus YDR159W, strain sac3, hits give low values 0.983 | locus YDR195W, strain ref2 0.945 | locus YDR297W, strain sur2, hits give low values 1.02 | locus YDR334W, strain swr1, hits give low values 1.04 | locus YDR335W, strain msn5, hits give low values 1.02 | locus YDR392W, strain spt3, hits give low values 0.931 | locus YEL003W, strain gim4, hits give low values 1.02 | locus YEL037C, strain rad23, hits give low values 1.03 | locus YEL061C, strain CIN8 (second series), hits give low values 1.03 | locus YER015W, strain faa2, hits give low values 1.02 | locus YER016W, strain bim1, hits give low values 1.02 | locus YER111C, strain swi4, hits give low values 1.03 | locus YER155C, strain BEM2 (second series), hits give low values 1 | locus YFR010W, strain ubp6, hits give low values 1.04 | locus YGL167C, strain pmr1, hits give low values 1.03 | locus YGL173C, strain kem1, hits give low values 1.03 | locus YGL227W, strain vid30, hits give low values 1.04 | locus YGL240W, strain doc1, hits give low values 0.988 | locus YGL253W, strain hxk2, hits give low values 1.03 | locus YHR013C, strain ard1, hits give low values 1.03 | locus YHR027C, strain rpn1, hits give low values 1.02 | locus YHR030C, strain SLT2, hits give low values 0.949 | locus YHR079C, strain IRE1, hits give low values 0.937 | locus YHR142W, strain chs7, hits give low values 0.996 | locus YJL092W, strain hpr5, hits give low values 1.04 | locus YJL095W, strain BCK1 (second series), hits give low values 1.02 | locus YJL095W, strain BCK1, hits give low values 0.911 | locus YJL115W, strain asf1, hits give low values 1.02 | locus YJL129C, strain trk1, hits give low values 1 | locus YJL154C, strain vps35, hits give low values 1.03 | locus YJL164C, strain tpk1, hits give low values 0.993 | locus YJL166W, strain qcr8, hits give low values 0.996 | locus YJL187C, strain SWE1, hits give low values 1.02 | locus YJR066W, strain TOR1, hits give low values 0.939 | locus YKL160W, strain elf1, hits give low values 0.975 | locus YKR026C, strain gcn3, hits give low values 1.03 | locus YKR091W, strain srl3, hits give low values 1.02 | locus YLL001W, strain dnm1, hits give low values 1 | locus YLL026W, hits give low values 1.01 | locus YLL041C, strain sdh2, hits give low values 1.02 | locus YLR027C, strain aat2, hits give low values 1.01 | locus YLR221C, strain rsa3, hits give low values 0.982 | locus YLR258W, strain gsy2, hits give low values 1.01 | locus YLR262C, strain YPT6 (second series), hits give low values 0.975 | locus YLR320W, strain mms22, hits give low values 1.02 | locus YLR342W, strain FKS1, hits give low values 1.04 | locus YLR357W, strain rsc2, hits give low values 1.05 | locus YLR370C, strain arc18, hits give low values 1.03 | locus YLR384C, strain iki3, hits give low values 1.03 | locus YML120C, strain ndi1, hits give low values 0.978 | locus YMR058W, strain fet3, hits give low values 1.03 | locus YMR125W, strain sto1, hits give low values 1.05 | locus YMR129W, hits give low values 1.04 | locus YMR205C, strain PFK2, hits give low values 1.01 | locus YMR231W, strain pep5, hits give low values 1.03 | locus YNL071W, strain lat1, hits give low values 1.02 | locus YNL183C, strain NPR1, hits give low values 0.894 | locus YNL209W, strain ssb2, hits give low values 1.03 | locus YNL248C, strain rpa49, hits give low values 1.03 | locus YNL322C, strain KRE1 (second series), hits give low values 1.03 | locus YNR049C, strain mso1, hits give low values 1.03 | locus YOR001W, strain rrp6, hits give low values 0.973 | locus YOR070C, strain gyp1, hits give low values 1.01 | locus YOR080W, strain dia2, hits give low values 1.03 | locus YOR083W, strain WHI5, hits give low values 0.984 | locus YOR106W, strain vam3, hits give low values 0.981 | locus YOR231W, strain MKK1, hits give low values 0.973 | locus YOR265W, strain rbl2, hits give low values 1.02 | locus YOR270C, strain vph1, hits give low values 1.03 | locus YOR290C, strain snf2, hits give low values 0.968 | locus YPL051W, strain arl3, hits give low values 0.974 | locus YPL078C, strain atp4, hits give low values 1 | locus YPL106C, strain sse1, hits give low values 1.01 | locus YPL240C, strain hsp82, hits give low values 1.03 | locus YPL256C, strain CLN2, hits give low values 0.963
